Bioassay records from PubChem BioAssay.
Hits are enriched below; roughly 2.1% of the tested compounds scored in any of these assays.
Casp6 inh = human caspase-6 inhibitors, primary screen, biochemical, VEID-R110 fluorescence, single point, set 2; P55212; purified caspase-6, Z-VEID-R110 cleavage fluorescence; inhibition, % at 12.5 µM; actives 0.53% (n = 350,000); AID 686996, 2013;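 active = mean inhibition across replicates at least about 35%, with every replicate also reaching that limit, limit read from the data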;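 note: 0% = median of neutral control wells and 100% = no fluorescence left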
Target sequence (P55212 24-179 limits assumed): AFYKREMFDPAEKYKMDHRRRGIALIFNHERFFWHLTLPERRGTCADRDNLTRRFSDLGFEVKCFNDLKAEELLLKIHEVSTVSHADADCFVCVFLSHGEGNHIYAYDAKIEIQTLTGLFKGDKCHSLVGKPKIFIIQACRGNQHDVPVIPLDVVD
Target sequence (P55212 194-293 limits assumed): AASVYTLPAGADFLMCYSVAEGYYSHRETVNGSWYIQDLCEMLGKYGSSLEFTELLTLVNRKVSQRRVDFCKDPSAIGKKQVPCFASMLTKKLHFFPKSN
PfHsp90 set2 = growth inhibition of PfHsp90-expressing yeast, primary screen, antimalarial PfHsp90 inhibitor project, S. cerevisiae, BacTiter-Glo luminescence, single point, set 2; AID 504621, 2011; actives 0.32% (n = 310,000); BacTiter-Glo ATP, 48 h; yeast lacking PDR1 and PDR3 efflux regulators; inhibition, % at 9.4 µM;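 active = every replicate shows inhibition above about 80%, whatever the replicate mean, limit read from the data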;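 note: 0% = DMSO neutral controls and 100% = 20 µM radicicol positive controls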
NSD2 HMT inh = NSD2 histone methyltransferase inhibitors, primary screen, biochemical, AlphaScreen, single concentration, set 2; NSD2 peptide methylation, 120 min; inhibition, % at 12.5 µM; actives 0.54% (n = 310,000); AID 743445, 2014; in the data active = inhibition above about 50%
ARNT TACC3 PPI = disruptors of ARNT/TACC3 protein interaction, primary screen, biochemical, AlphaScreen, single concentration | AlphaScreen His-ARNT PAS-B/GST-TACC3 binding, luminescence; TACC3 fragment carries E629A point mutation | inhibition, % at 9.99 µM | actives 0.66% (n = 390,000);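 active = mean inhibition of replicates at least 50% and at least half of replicates each reaching 50%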;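 note: 0% = complete ARNT plus TACC3 wells and 100% = ARNT alone without TACC3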
SIRT5 block = SIRT5 desuccinylase inhibitors, primary screen, biochemical, fluorescence imaging, single point, set 5. NAD-dependent protein deacylase sirtuin-5, mitochondrial (Homo sapiens), Q9NXA8. Purified SirT5, succinyl-peptide AMC, trypsin-coupled fluorescence. inhibition, % at 15 µM. actives 1.1% (n = 330,000). AID 652115, 2013; in the data active = inhibition above about 15%
Target sequence (Q9NXA8 whole entry, looked up): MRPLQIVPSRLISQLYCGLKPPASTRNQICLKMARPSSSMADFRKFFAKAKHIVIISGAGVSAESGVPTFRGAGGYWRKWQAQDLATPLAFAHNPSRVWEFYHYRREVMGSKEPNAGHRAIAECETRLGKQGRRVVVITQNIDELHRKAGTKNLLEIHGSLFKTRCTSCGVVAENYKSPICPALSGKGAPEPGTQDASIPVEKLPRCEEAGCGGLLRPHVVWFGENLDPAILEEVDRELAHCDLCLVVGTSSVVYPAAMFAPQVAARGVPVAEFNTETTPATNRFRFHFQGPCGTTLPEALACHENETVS
Active calls of the source: *; nt = not tested or not shown; ! = not active in a repeat.

SMILES	Casp6 inh	PfHsp90 set2	NSD2 HMT inh	ARNT TACC3 PPI	SIRT5 block
C/C=C/c1ccc2c(c1)O[C@@H](CN(C)Cc1ccccc1F)[C@H](C)CN([C@@H](C)CO)S2(=O)=O	-1	nt	nt	16	19*
C[C@@H]1CCCCO[C@H](CN(C)Cc2ccc3c(c2)OCO3)[C@H](C)CN([C@@H](C)CO)C(=O)c2cc(NC(=O)Nc3cccc4ccccc34)ccc2O1	nt	nt	nt	8	nt
O=C(CN1CCN(S(=O)(=O)c2ccc(Cl)cc2)CC1)c1ccc(O)c(O)c1	nt	2	121*	nt	nt
COc1cc(OC)cc(C(=O)Nn2cc(C(=O)Nc3ccccc3F)c3ccccc3c2=O)c1	-1	nt	-1	nt	nt
COc1ccccc1C(=O)NCCC(=O)Nc1ccc(OC(F)(F)F)cc1	-6	4	-6	8	102*
C[C@@H]1CN([C@H](C)CO)S(=O)(=O)c2ccc(C3=CCCCC3)cc2O[C@H]1CN(C)C(=O)C1CCCCC1	-1	nt	nt	7	9
OCCOCCn1c(C(CO)Nc2nc(-c3cccc(Br)c3)cs2)nc2ccccc21 (stereo unspecified)	nt	nt	nt	5	nt
CC1(C)C2CCC(C2)C1(C)N=C1OC(CCl)CS1 (stereo unspecified)	-2	-14	49	-4	-1
O=C(NC1CCCCC1)C(c1ccco1)N(C(=O)c1csnn1)c1ccccc1 (stereo unspecified)	0	-10	2	-2	2
Cc1cc(-c2ccc(Br)cc2)n[nH]1	2	2	3	0	16*
Cc1cc2n(n1)C(c1c[nH]c3ccccc13)Nc1ccccc1-2 (stereo unspecified)	nt	125*	nt	1	nt
CC(C)C#Cc1cnc2c(c1)C(=O)N([C@@H](C)CO)C[C@H](C)[C@H](CN(C)C(=O)Nc1ccc(F)cc1)O2	1	nt	nt	7	2
O=C(O)CCCC(=O)Nc1ccccc1C(=O)N1CCOCC1	-2	-20	-8	nt	28*
C[C@H]1CN([C@@H](C)CO)S(=O)(=O)c2ccc(C#CC3CC3)cc2O[C@@H]1CN(C)C(=O)Cc1ccncc1	-4	nt	nt	-1	18*
COc1ccc(OC)c(NC(=O)CSc2nnc(CNC(=O)c3cccs3)o2)c1	-2	28	10	5	21*
C[C@H](CO)N1C[C@H](C)[C@@H](CN(C)C(=O)Nc2cccc3ccccc23)Oc2c(NC(=O)c3nc4ccccc4s3)cccc2C1=O	3	nt	nt	13	0
CC(/C=C1\SC(=S)N(CCC(=O)Nc2cccc(C(=O)O)c2)C1=O)=C\c1ccccc1	70*	8	20	4	14
Nc1c(Cl)ncnc1N/N=C/c1ccc2ccccc2n1	-5	-5	3	64*	-6
CC(=O)OCC1=C(C(=O)O)N2C(=O)C(NC(=O)c3ccc(COc4c(C)cccc4Cl)o3)C2SC1 (stereo unspecified)	40*	-7	nt	1	-2
Cc1ccc(-n2[nH]c(=O)c(-c3ccccn3)c2C)cc1	-3	0	3	1	1
CCCN1[C@@H]2c3ccc(-c4ccccc4OC)c(=O)n3C[C@@H]2[C@@H](CO)[C@@H]1C(=O)Nc1nccs1	0	nt	nt	4	-3
CCn1c(CSCc2ccccc2)n[nH]c1=S	-3	-4	3	nt	37*
CCNC(=O)C[C@@H]1CC[C@H]2[C@@H](COc3ccc(NC(=O)Nc4ccccc4F)cc3C(=O)N2C)O1	3	nt	nt	-10	-4
Cc1nc(-c2ccccc2)sc1C(=O)NS(=O)(=O)c1ccc(CN2CCN(c3ccccc3)CC2)cc1	14	nt	nt	nt	22*
C[C@@H]1CN([C@@H](C)CO)C(=O)c2cc(NS(=O)(=O)c3cccs3)ccc2O[C@@H]1CN(C)Cc1ccc(Cl)c(Cl)c1	2	nt	nt	-7	18*
SMILES	Casp6 inh	PfHsp90 set2	NSD2 HMT inh	ARNT TACC3 PPI	SIRT5 block
CC(C)CC#Cc1ccc2c(c1)O[C@H](CN(C)C(=O)C1CCC1)[C@@H](C)CN([C@@H](C)CO)S2(=O)=O	3	nt	nt	2	6
COc1ccc(NC(=O)C2(C)Cc3c(-c4ccc(C(N)=O)cc4)ccnc3O2)cc1OC (stereo unspecified)	0	nt	3	nt	18*
CCCNC(=O)N(C)C[C@H]1Oc2cc(C#CC(C)(C)O)ccc2S(=O)(=O)N([C@H](C)CO)C[C@H]1C	1	nt	nt	-7	-1
Cc1ccc(S(=O)(=O)N2C[C@H]3[C@H]4C(=O)N(c5ccccc5)C(=O)[C@H]4C[C@H](OC(=O)NCc4ccccc4)[C@@]3(O)C2)cc1	-2	nt	nt	nt	22*
COC(=O)CCC(=O)OC1(C)C(=O)C=C2C=C(C3CC3)N(CCN3CCOCC3)C=C2C1=O (stereo unspecified)	19	17	nt	3	nt
C[C@@H]1CN([C@H](C)CO)C(=O)c2cccc(NC(=O)c3ccc(-c4nccs4)cc3)c2O[C@H]1CN(C)Cc1ccc(C(=O)O)cc1	-5	nt	nt	-5	2
CNC(=O)c1sc(-c2ccccc2)nc1C	nt	-15	-5	nt	nt
COc1ccc(NC(=O)Nc2ccc3c(c2)[C@H]2C[C@@H](CC(=O)N4CCCCC4)O[C@H](CO)[C@H]2O3)cc1	3	nt	nt	-9	-8
NS(=O)(=O)c1ccc(Cl)c(C(=O)Nc2ccccc2[N+](=O)[O-])c1	0	-3	-2	15	18*
CCCNC(=O)N(C)C[C@@H]1Oc2ncc(Br)cc2C(=O)N([C@H](C)CO)C[C@@H]1C	1	nt	nt	8	20*!
CCCOC(=O)c1ccc(Oc2c(-c3ccc(OCC)cc3O)n[nH]c2C)cc1	nt	0	8	4	nt
O=[N+]([O-])c1ccc(O)c(-c2nn[nH]n2)c1	nt	-23	nt	64*	nt
C[C@@H]1CN([C@@H](C)CO)C(=O)c2cc(C3=CCCCC3)cnc2O[C@@H]1CN(C)Cc1cccnc1	2	nt	nt	0	-1
Cc1cc(S(=O)(=O)Nc2nc(CN3CCOCC3)nc3sc4c(c23)CCC4)cc(C)c1C	13	1	10	-4	3
